Laboratory results published in PubChem BioAssay (NCATS).
Inconclusive results are not listed. Where a call stands in place of a potency, no number is given. The source made the active and inactive calls. The call rests on the fitted dose curve; in most records, active means well fitted inhibition curve with a large enough effect; inconclusive means small, poorly fitted or top-dose-only effect; inactive means flat fitted curve, though single readings scatter.

The compounds below were run on Zika virus NS2B-NS3 protease (assay: Primary screen GU AMC qHTS for Zika virus inhibitors (AID 1347154; further: nearly all actives have a fitted effect of over 70% in size)). Settings: Zika NS2B-NS3 unlinked protease, AMC fluorogenic substrate; series mostly up to 54.1 µM.
Method in brief: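 Unlinked Zika NS2B hydrophilic domain–NS3 protease complex at 25 nM in 10 mM Tris-HCl pH 8.0, 0.01% Tween 20, with an AMC peptide substrate. Fluorescence change (340/450 nm) over 15 min at room temperature, normalized to controls, fitted to 4-parameter Hill.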

Row | SMILES | Potency | activity change, negative = inhibition
1 | COc1ccc(CCCOC(Cn2ccnc2)c2ccc(OC)cc2)cc1 (stereo unspecified) | inactive | –
2 | Cc1ccc(CC2(O)CCN(CCOc3ccc(O)cc3)CC2)cc1 | inactive | –
3 | O=C(NCCCCCCNC(=O)ON=C1CCCCC1)ON=C1CCCCC1 | inactive | –
4 | O=C1CC2(CCCC2)CC(=O)N1CCCCNCC1COc2ccccc2O1 (stereo unspecified) | inactive | –
5 | CCCCCCCCCCCCCCCCOCC(COP(=O)([O-])OCC[N+](C)(C)C)OC (stereo unspecified) | – | 5.04% [at 6.83 µM] (inactive)
6 | CC(Sc1nc2ccccc2[nH]1)C(=O)NN=Cc1cc(Br)ccc1O (stereo unspecified) | – | 1.61% [at 6.83 µM] (inactive)
7 | Nc1ncnc2c1ncn2[C@@H]1O[C@H](COP(=O)(O)OP(=O)(O)CP(=O)(O)O)[C@@H](O)[C@H]1O | inactive | –
8 | COc1ccc(S(=O)(=O)N(CCO)c2ccccc2CN(C)C/C=C/c2ccc(Cl)cc2)cc1 | inactive | –
9 | O=C(Nc1ccc([N+](=O)[O-])cc1O)Nc1ccccc1Br | inactive | –
10 | NCCCCCCNS(=O)(=O)c1cccc2c(Cl)cccc12 | inactive | –
11 | CCCn1c(=O)c2[nH]c(-c3ccc(OCC(=O)Nc4ccc(C#N)cc4)cc3)nc2n(CCC)c1=O | inactive | –
12 | CC(C)CC(NC(=O)NC(CCC(=O)O)C(=O)O)C(=O)O (stereo unspecified) | inactive | –
13 | C=C1C(=O)O[C@@H]2[C@H]3O[C@]3(C)CC/C=C(\C)CC[C@@H]12 | inactive | –
14 | CN(CCc1ccc(Cl)c(Cl)c1)CC(O)COc1ccc(NS(C)(=O)=O)cc1 (stereo unspecified) | inactive | –
15 | CCCC[C@@H](C=O)NC(=O)[C@H](CC(C)C)NC(=O)OCc1ccccc1 | inactive | –
16 | COc1ccc2c(c1)CC[C@@H]1[C@@H]2CC[C@]2(C)[C@@H](NCCCCCCN3C(=O)C=CC3=O)CC[C@@H]12 | inactive | –
